Source: PubChem BioAssay
A selection: hits, their analogues and other compounds. The true share with any hit is near 2.6%.
ATXN2 expr inh – inhibitors of ATXN2 expression | Potency, µM (doses to about 57 µM), most hits filed as inhibitors | AID 1745845 | 360,000 tested, 0.72% active | HEK-293 ATXN2-luciferase reporter, luminescence, 24 h; also: nearly all actives have a fitted effect of over 55% in size
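qHTS (up to 57 uM final) was run with 24 h compound exposure of reporter cells at 37 °C. Each well was multiplexed: SteadyGlo luminescence measured ATXN2-luciferase expression after a fluorogenic Gly-Phe-AFC viability readout (25 uM final).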
uPA surface inh – blocks generation of uPA at the cell surface. cell surface uPA generation assay, qHTS. Potency, µM (titrated, usually from 38.3 µM), actives largely listed as inhibitors. 330,000 tested, 0.31% active. AID 540303; active = well fitted inhibition curve with a large enough effect; inconclusive = small, poorly fitted or top-dose-only effect; inactive = no such curve, though single readings can be large or run the other way; tested in mouse RAW 264.7 cells; also: nearly all actives have a fitted effect of over 55% in size
TGFb inhibitor – blocks TGF-b signaling; HepG2 CAGA-GFP TGF-b/SMAD3 reporter, GFP fluorescence, 18 h; TGF-beta stimulated, 500 pg/mL final; Potency, µM (highest dose often 46.1 µM), usual class: inhibitors; 410,000 tested, 1.2% active; also: nearly all actives have a fitted effect of over 65% in size
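HEPG2 CAGA-GFP reporter cells (1000/well, DMEM with 1% FBS) received compounds, then recombinant TGF-beta at 500 pg/mL final for 18 hours at 37 degrees C. Per-cell GFP summed per well was normalised to unstimulated and stimulated DMSO controls before curve fitting.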
Giardia killer – kills Giardia lamblia; 340,000 tested, 0.15% active; Giardia lamblia trophozoite viability; activity change, % at 7.66 µM, hits read low; in the data active = activity change below about -80%; inconclusive = between about -30% and that limit;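 also: parasites exposed to compound for two days anaerobically before the ATP read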
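Each well holds 100 Giardia trophozoites and compound. After two days (48 hrs) at 37 deg C in anaerobic conditions, ATP is quantified by luminescence.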
ATXN viability – cell viability loss in ATXN counter-screen. S2 cells (HEK-293 line with an ATXN2-luciferase reporter) viability, CellTiter-Fluor protease fluorescence, 24 h. Potency, µM (highest dose often 56.7 µM), most hits filed as cytotoxic. 400,000 tested, 0.49% active. AID 651635; also: nearly all actives have a fitted effect of over 40% in size
HepG2 tox-1 – HepG2 cytotoxicity, counter-screen for TGF-b inhibitors | HepG2 CAGA-GFP viability, ATP luminescence, 18 h | Potency, µM (series often up to 46.1 µM), hits mostly cytotoxic | 410,000 tested, 0.76% active | AID 588856
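CellTiter-Glo luminescence gave cytotoxicity after 18 hours at 37 degrees C. The cells were HepG2 CAGA-GFP in 1% FBS DMEM, stimulated with 500 pg/mL TGF-beta after compound addition. %Activity was normalised to no-cell wells (complete cell-killing) and DMSO (no toxicity), and curves were fitted and classified.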
TGFb CAGA inh – TGF-b pathway inhibition, cherry-pick retest. Potency, µM (top dose mostly 46.1 µM), hits mostly inhibitors. 1,600 tested, 63% active. shares compounds with TGFb inhibitor. HepG2 CAGA-GFP TGF-b reporter, GFP fluorescence, 18 h; cells stimulated with TGF-beta, 500 pg/mL; also: nearly all actives have a fitted effect of over 65% in size
HepG2 tox-2 – counter-screen for TGF-b inhibitors: cytotoxicity in HepG2 cells; shares compounds with TGFb inhibitor; HepG2 CAGA-GFP viability, ATP luminescence, 18 h; cells stimulated with TGF-beta, 500 pg/mL; Potency, µM (doses to about 46.1 µM), actives largely listed as inhibitors; 1,600 tested, 27% active; also: nearly all actives have a fitted effect of over 70% in size
TGFb CCL64 inh – orthogonal confirmation of TGF-b inhibitors in CCL64 cells | Potency, µM (top dose mostly 46.1 µM), hits mostly inhibitors | 1,600 tested, 41% active | CCL64 CAGA-GFP reporter, TGF-b stimulated, GFP fluorescence, 18 h | shares compounds with TGFb inhibitor; also: nearly all actives have a fitted effect of over 65% in size
TGFb COP inh – validation of TGF-b inhibitors in HepG2 COP promoter reporter; shares compounds with TGFb inhibitor; 1,600 tested, 3% active; Potency, µM (highest dose often 46.1 µM), actives largely listed as inhibitors; AID 720537; HepG2 COP-GFP TGF-b reporter, GFP fluorescence, 18 h; cells stimulated by added recombinant TGF-beta; also: nearly all actives have a fitted effect of over 70% in size
Hits are given with their value; ! = a repeat was not active. Unless noted, calls follow the shape of the dose curve; as a rule, active = well fitted curve in the direction sought with a large enough effect; inconclusive = small, poorly fitted or top-dose-only effect, or another doubt; inactive = no such curve, though single readings can be large; an effect the other way counts as inactive or inconclusive.

CCOC(=O)c1ccc(NC(=O)c2nc(S(=O)(=O)Cc3ccccc3)ncc2Cl)cc1 was read as ATXN2 expr inh inconclusive, uPA surface inh inactive, TGFb inhibitor 3.5µM, Giardia killer inactive, ATXN viability 20µM, HepG2 tox-1 6.3µM!, TGFb CAGA inh 4.6µM, HepG2 tox-2 6.5µM, TGFb CCL64 inh 2.3µM and TGFb COP inh 13µM.
Nc1c(C(=O)Nc2ccc(S(=O)(=O)N3CCCC3)cc2)sc2nc3cc4c(cc3cc12)CCC4 was read as ATXN2 expr inh inactive, uPA surface inh inactive, TGFb inhibitor inactive, Giardia killer inactive, ATXN viability inactive and HepG2 tox-1 inactive.
O=C(NCc1cccnc1)c1cnn(-c2ncc3c(n2)-c2ccccc2CCC3)c1C1CC1 was read as ATXN viability inactive.
For Cc1ccc(Cc2c(-c3cccc(Cl)c3)nc3ccc(C)cn23)cc1 the results were ATXN2 expr inh inactive, TGFb inhibitor 10µM, ATXN viability inconclusive, HepG2 tox-1 inactive, TGFb CAGA inh 18µM, HepG2 tox-2 inconclusive, TGFb CCL64 inh inconclusive and TGFb COP inh inactive.
For OC[C@@H]1CN(Cc2ccc(-c3ccccc3)cc2)C[C@H](n2cnc3c(Nc4ccccc4)ncnc32)O1 the results were ATXN2 expr inh inconclusive, TGFb inhibitor 10µM, ATXN viability inactive, HepG2 tox-1 inactive, TGFb CAGA inh 8.2µM, HepG2 tox-2 inconclusive, TGFb CCL64 inh inconclusive and TGFb COP inh inactive.
Screening c1ccc(Nc2nc(-c3ccncc3)nc3ccccc23)cc1 returned ATXN2 expr inh inactive, uPA surface inh inactive, TGFb inhibitor inactive, Giardia killer inactive, ATXN viability inactive, HepG2 tox-1 inactive, TGFb CAGA inh inactive, HepG2 tox-2 inactive, TGFb CCL64 inh inactive and TGFb COP inh inactive.
Screening CCOc1ccc(CCN2C(=S)N([C@@H](CC(C)C)CN3CCCC3CN3C(=S)NC[C@@H]3Cc3ccc(O)cc3)C[C@@H]2CC(C)C)cc1 (stereo partly drawn) returned ATXN2 expr inh inactive, uPA surface inh inconclusive, TGFb inhibitor 4.5µM, Giardia killer inactive, ATXN viability inconclusive, HepG2 tox-1 inactive, TGFb CAGA inh 12µM, HepG2 tox-2 inactive, TGFb CCL64 inh inconclusive and TGFb COP inh inactive.
Screening CCCNc1nc(Nc2ccc([N+](=O)[O-])cc2)nc(N2CCOCC2)n1 returned TGFb inhibitor inactive and HepG2 tox-1 inactive.
For C[C@@]12CCC=C[C@H]1[C@H](c1ccccc1Br)N(Cc1ccccc1)C2=O the results were ATXN2 expr inh inactive, uPA surface inh inactive, TGFb inhibitor 18µM, Giardia killer inactive, ATXN viability inconclusive, HepG2 tox-1 inactive, TGFb CAGA inh 18µM, HepG2 tox-2 inconclusive, TGFb CCL64 inh inconclusive and TGFb COP inh inactive.
Screening COc1ccc(C(=O)CSc2cc(C)nc(SCC(=O)c3ccc(C)cc3)n2)cc1 returned ATXN2 expr inh inactive, uPA surface inh inactive, TGFb inhibitor inconclusive, Giardia killer inactive, ATXN viability inactive, HepG2 tox-1 inactive, TGFb CAGA inh inconclusive, HepG2 tox-2 inactive, TGFb CCL64 inh inactive and TGFb COP inh inactive.
For CCSc1ncc(Cl)c(C(=O)Nc2ccc(S(=O)(=O)N3CCC(C)CC3)cc2)n1 the results were ATXN2 expr inh inactive, TGFb inhibitor inconclusive, ATXN viability inactive and HepG2 tox-1 inactive.
COc1cc(=O)n2c(c1C(=O)N(C)Cc1nonc1C)CCN(Cc1cc(C)ccc1C)CC2 was read as ATXN viability inactive.
`CCC(C)Sc1cccc(-c2nc3cc(C)ccn3c2NC2CCCCC2)c1` (stereo not drawn) gave ATXN2 expr inh inconclusive, uPA surface inh inactive, TGFb inhibitor 11µM, Giardia killer inactive, ATXN viability inconclusive, HepG2 tox-1 inactive, TGFb CAGA inh inconclusive, HepG2 tox-2 inconclusive, TGFb CCL64 inh 18µM and TGFb COP inh inactive.
Screening COc1ccc(N2CCN(C(=S)Nc3cc(C)ccc3C)CC2)cc1 returned ATXN2 expr inh inactive, uPA surface inh inactive, TGFb inhibitor inactive, Giardia killer inactive, ATXN viability inactive and HepG2 tox-1 inactive.
For CN(c1ccccc1)S(=O)(=O)c1ccc(NC(=O)c2nc(S(C)(=O)=O)ncc2Cl)cc1 the results were ATXN2 expr inh 14µM, uPA surface inh inconclusive, TGFb inhibitor 5.6µM, Giardia killer inactive, ATXN viability 16µM, HepG2 tox-1 5.6µM, TGFb CAGA inh 2.9µM, HepG2 tox-2 4.1µM, TGFb CCL64 inh 1.8µM and TGFb COP inh 6.5µM.
`Cc1ccc(Cl)cc1N1CCN(C(=O)c2cc3c(=O)[nH]c4ccccc4c3n2C)CC1` gave ATXN2 expr inh inactive, uPA surface inh inactive, TGFb inhibitor inconclusive, Giardia killer inactive, ATXN viability inconclusive, HepG2 tox-1 inactive, TGFb CAGA inh inconclusive, HepG2 tox-2 inconclusive, TGFb CCL64 inh inactive and TGFb COP inh inactive.
Screening COc1ccc(/C=C/C(=O)c2ccc(NC3=NCCCS3)cc2)cc1OC returned ATXN2 expr inh inactive, uPA surface inh inactive, TGFb inhibitor 13µM, Giardia killer inactive, ATXN viability inactive, HepG2 tox-1 inactive, TGFb CAGA inh 9.2µM, HepG2 tox-2 16µM, TGFb CCL64 inh 26µM and TGFb COP inh inactive.
Screening CCN(CC)C1CCN(C(=O)c2cnn(-c3nccc(-c4ccccc4OC)n3)c2-c2ccco2)C1 (stereo not drawn) returned ATXN viability inactive.
Cn1cc(/C=C/c2ccc3ccccc3n2)c2ccccc21 was read as TGFb inhibitor inconclusive and HepG2 tox-1 inactive.
`CCOc1ccc(N/C(N)=N/c2nc(C)cc(C)n2)cc1` gave uPA surface inh inactive, TGFb inhibitor inconclusive, Giardia killer inactive, ATXN viability inconclusive, HepG2 tox-1 inactive, TGFb CAGA inh inactive, HepG2 tox-2 inactive, TGFb CCL64 inh inconclusive and TGFb COP inh inactive.
For COc1ccc(-c2cc(N)n(S(=O)(=O)c3c(F)c(F)c(F)c(F)c3F)n2)cc1OC the results were ATXN2 expr inh 7.94µM, TGFb inhibitor 3.98µM, Giardia killer inactive, ATXN viability 10µM, HepG2 tox-1 8.91µM, TGFb CAGA inh 2.59µM, HepG2 tox-2 8.2µM, TGFb CCL64 inh 2.91µM and TGFb COP inh inconclusive.
